Read-out in test [1]: Interleukin 17F (IL17F), IL17F (gene 112744)
Kind of test: BSK_BT_xIL17F: BioMAP Diversity Plus: BT Assay for Interleukin 17F (IL17F) Biomarker Activity (AID 2284243). The conditions noted are these: primary human B cells with PBMC. In a few lines: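 Human PBMC co-cultured with B cells, compound exposure 24 h; secreted IL-17F quantified by Luminex xMAP, referenced to DMSO control. PBMC viability measured in parallel by Alamar Blue reduction.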

Read-out in test [2]: Actin alpha 1 (ACTA1), ACTA1 (gene 58)
The test can be described thus: BSK_MyoF_ACTA1: BioMAP Diversity Plus: MyoF Assay for Actin alpha 1 (ACTA1) Biomarker Activity (AID 2284244). The conditions noted are these: primary human lung fibroblasts. In a few lines:
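Cells were exposed to chemical for 24 h before a-SMA levels were quantified by ELISA in human lung fibroblasts. Increases were fitted against DMSO as negative control; parallel SRB staining (0.1% after 10% TCA fixation, 560 nm) assessed cytotoxicity.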

Read-out in test [3]: Interleukin 2 (IL2), IL2 (gene 3558)
The test can be described thus: BSK_BT_xIL2: BioMAP Diversity Plus: BT Assay for Interleukin 2 (IL2) Biomarker Activity (AID 2284245). To be noted: primary human B cells with PBMC. Put shortly: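 The BT system combines human B cells with peripheral blood mononuclear cells. Twenty-four hours after chemical dosing, secreted IL-2 was measured with xMAP bead technology, and responses were analyzed as increases over DMSO controls.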

Read-out in test [4]: Collagen IV, COL4A1 (gene 1282)
Kind of test: BSK_MyoF_CollagenIV: BioMAP Diversity Plus: MyoF Assay for Collagen IV Biomarker Activity (AID 2284247). The conditions noted are these: primary human lung fibroblasts. Put shortly:
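Human lung fibroblast system, 24 h chemical exposure. Endpoint: Collagen IV by ELISA, upward fit vs DMSO.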

Read-out in test [5]: Monokine induced gamma interferon (MIG), CXCL9 (gene 4283)
The test can be described thus: BSK_KF3CT_MIG: BioMAP Diversity Plus: KF3CT Assay for Monokine induced gamma interferon (MIG) Biomarker Activity (AID 2284248). To be noted: primary human keratinocytes with fibroblasts. In a few lines: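 Human keratinocyte–foreskin fibroblast co-culture; MIG measured by ELISA 24 h after chemical dosing, fitted upward versus DMSO. Cytotoxicity was assessed in parallel cultures by SRB total-protein staining read at 560 nm.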

Read-out in test [6]: Vascular cell adhesion molecule 1 (VCAM1), VCAM1 (gene 7412)
The test can be described thus: BSK_BF4T_VCAM1: BioMAP Diversity Plus: BF4T Assay for Vascular cell adhesion molecule 1 (VCAM1) Biomarker Activity (AID 2284249). To be noted: primary human bronchial epithelial cells with fibroblasts. Put shortly: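 Cell-surface VCAM-1 quantified by ELISA after 24 h chemical exposure of human bronchial epithelial/dermal fibroblast co-cultures, with SRB staining in parallel wells for cytotoxicity; DMSO baseline, positive-direction fitting.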

Read-out in test [7]: Interferon-inducible T-cell alpha chemoattractant (ITAC), CXCL11 (gene 6373)
Kind of test: BSK_hDFCGF_ITAC: BioMAP Diversity Plus: hDFCGF Assay for Interferon-inducible T-cell alpha chemoattractant (ITAC) Biomarker Activity (AID 2284251). The conditions noted are these: primary human foreskin fibroblasts. In a few lines: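 I-TAC levels were read by ELISA on human dermal foreskin fibroblast primary cultures 24 h after dosing, analysed against DMSO in the positive direction. Cytotoxicity was assessed alongside by sulforhodamine B total-protein staining.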

Read-out in test [8]: Plasminogen activator inhibitor-1 (PAI1), SERPINE1 (gene 5054)
Kind of test: BSK_KF3CT_PAI1: BioMAP Diversity Plus: KF3CT Assay for Plasminogen activator inhibitor-1 (PAI1) Biomarker Activity (AID 2284252). To be noted: primary human keratinocytes with fibroblasts. In a few lines:
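Cells (human keratinocytes co-cultured with foreskin fibroblasts) are exposed to test chemical for 24 h. PAI-1 is then measured by ELISA and analysed for signal gain against DMSO.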

Read-out in test [9]: Interleukin-8 (IL8), CXCL8 (gene 3576)
The test can be described thus: BSK_KF3CT_IL8: BioMAP Diversity Plus: KF3CT Assay for Interleukin-8 (IL8) Biomarker Activity (AID 2284254). To be noted: primary human keratinocytes with fibroblasts. In a few lines:
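Human keratinocyte/foreskin fibroblast co-culture dosed 24 h; IL-8 measured by ELISA relative to DMSO. Parallel cultures stained with SRB for total protein to flag cytotoxicity.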

Read-out in test [10]: Plasminogen activator inhibitor-1 (PAI1), SERPINE1 (gene 5054)
The test can be described thus: BSK_MyoF_PAI1: BioMAP Diversity Plus: MyoF Assay for Plasminogen activator inhibitor-1 (PAI1) Biomarker Activity (AID 2284256).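 On outcome: PAI-1 read 24 h after compound addition.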 The conditions noted are these: primary human lung fibroblasts. Put shortly: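 Primary human lung fibroblasts treated with chemical for 24 h; PAI-1 levels quantified by ELISA relative to DMSO. Cytotoxicity was assessed in parallel cultures by SRB total-protein staining (0.1% SRB after 10% TCA fixation, 560 nm).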

Read-out in test [11]: CD69, CD69 (gene 969)
The test can be described thus: BSK_IMphg_CD69: BioMAP Diversity Plus: IMphg Assay for CD69 Biomarker Activity (AID 2284257). The conditions noted are these: primary human endothelial cells with macrophages. Put shortly: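 Readout is ELISA for CD69 in primary human venular endothelial cell/macrophage co-culture, taken at 24 h post-dosing. SRB staining of parallel cultures gauged overt cytotoxicity; signal increase versus DMSO defined activity.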

Read-out in test [12]: Eotaxin 3, CCL26 (gene 10344)
The test can be described thus: BSK_BF4T_Eotaxin3: BioMAP Diversity Plus: BF4T Assay for Eotaxin 3 Biomarker Activity (AID 2284258). To be noted: primary human bronchial epithelial cells with fibroblasts. In a few lines: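 ELISA measurement of Eotaxin-3 after 24 h chemical exposure in a bronchial epithelial/dermal fibroblast co-culture, with DMSO as baseline. Parallel SRB staining (0.1% SRB after 10% TCA fixation, 560 nm) flagged overt cytotoxicity.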

Read-out in test [13]: Monocyte Chemoattractant Protein-1 (MCP1), CCL2 (gene 6347)
Kind of test: BSK_BF4T_MCP1: BioMAP Diversity Plus: BF4T Assay for Monocyte Chemoattractant Protein-1 (MCP1) Biomarker Activity (AID 2284259). To be noted: primary human bronchial epithelial cells with fibroblasts. In a few lines: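 MCP-1 ELISA readout taken 24 h after dosing in the BF4T system (bronchial epithelial cells plus dermal fibroblasts). Parallel SRB total-protein staining flagged cytotoxicity; DMSO served as baseline, positive fitting direction.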

Read-out in test [14]: Intercellular Adhesion Molecule 1 (ICAM1), ICAM1 (gene 3383)
The test can be described thus: BSK_BF4T_ICAM1: BioMAP Diversity Plus: BF4T Assay for Intercellular Adhesion Molecule 1 (ICAM1) Biomarker Activity (AID 2284260). The conditions noted are these: primary human bronchial epithelial cells with fibroblasts. Put shortly:
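ICAM-1 levels measured by ELISA after 24 h chemical treatment of bronchial epithelial cell/dermal fibroblast co-cultures, read against DMSO baseline. Overt cytotoxicity checked in parallel cultures by sulforhodamine B staining.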

Read-out in test [15]: Interleukin-8 (IL8), CXCL8 (gene 3576)
Kind of test: BSK_MyoF_IL8: BioMAP Diversity Plus: MyoF Assay for Interleukin-8 (IL8) Biomarker Activity (AID 2284261). To be noted: primary human lung fibroblasts. Put shortly:
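Human lung fibroblast (MyoF system) cultures dosed for 24 h, then IL-8 measured by ELISA. Response taken relative to DMSO; parallel SRB total-protein staining for cytotoxicity.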

Read-out in test [16]: CD90, THY1 (gene 7070)
Kind of test: BSK_BF4T_CD90: BioMAP Diversity Plus: BF4T Assay for CD90 Biomarker Activity (AID 2284262). To be noted: primary human bronchial epithelial cells with fibroblasts. Put shortly: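 CD90 levels by ELISA after 24 h treatment of human bronchial epithelial cell/dermal fibroblast cultures, analysed versus DMSO. Overt cytotoxicity checked in parallel cultures by sulforhodamine B staining.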

Read-out in test [17]: Monocyte Chemoattractant Protein-1 (MCP1), CCL2 (gene 6347)
The test can be described thus: BSK_IMphg_MCP1: BioMAP Diversity Plus: IMphg Assay for Monocyte Chemoattractant Protein-1 (MCP1) Biomarker Activity (AID 2284253). The conditions noted are these: primary human endothelial cells with macrophages. In a few lines:
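ELISA readout of MCP-1 at 24 hours in IMphg co-cultures of venular endothelial cells and macrophages, normalised to DMSO; parallel cultures stained with sulforhodamine B for overt cytotoxicity.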

Several values for one entry are separate records, joined by “and”; a condition that tells them apart may be missing. Equal entries are not always repeated. The source holds several records for some structures; these can differ, active in one and inactive in another. Activity calls are given as the source filed them. How the source made its calls: active means hit-call score of the fitted dose curve at least 0.9, where 1 is the maximum; inactive means score below 0.9.

By AC50 is commonly meant the concentration at which the activity in the assay is half-maximal. As for `C=CC(=O)OCC(F)(F)C(F)(F)C(F)(F)COC(=O)C=C`, the AC50 in test [1] was 2.89 µM (active) and 3.25 µM (active); in [2], 8.23 µM (active) and 4.42 µM (active); in test [3], 9.03 µM (active) and 9.56 µM (active); in test [5], 23.2 µM (active) and 22.2 µM (active); in test [6], 7.91 µM (active) and 8.05 µM (active); in [7] it was 733 nM (active) and 1.58 µM (active). Also, the AC50 in test [8] is 22.7 µM (active) and 21.2 µM (active); in test [9], 14.7 µM (active) and 14.9 µM (active); in test [10] it was 14.2 µM (active) and 14.7 µM (active); in test [11] it was 54.8 µM (active) and 44 µM (active); in test [12] it was 14.8 µM (active) and 17 µM (active); in test [13], 15.3 µM (active) and 11.7 µM (active). The AC50 is 7.12 µM (active) and 9.76 µM (active) in test [14]; 16.5 µM (active) and 14.3 µM (active) in test [15]; 8.59 µM (active) in test [16]. Moreover, the outcome in [4] and in [16] was inactive.
`O=C(O)C(F)(F)OC(F)(F)C(F)(F)OC(F)(F)C(F)(F)OC(F)(F)F`: the outcome in test [1], in test [2], in test [3], in test [4], in test [5] and in test [6] was inactive. The outcome in [7], in test [8], in test [9], in test [10], in test [11] and in test [12] was inactive. The outcome in test [13], in test [14], in test [15] and in test [16] was inactive.
On to `NC(O)(C(F)(F)F)C(F)(F)F`, for which the outcome in test [1], in [2], in test [3], in test [4], in test [5] and in test [6] was inactive. Also, the result in test [7], in [8], in test [9], in test [10], in [11] and in [12] was inactive. For the same molecule, the outcome in test [13], in test [14], in [15] and in test [16] was inactive.
Take `OCC(F)(F)C(F)(F)C(F)(F)CO`: the outcome in test [1], in test [2], in test [3], in [4], in test [5] and in test [6] was inactive. The outcome in test [7], in test [8], in [17], in test [9], in test [10] and in test [11] was inactive. The result in test [12], in [13], in test [14], in test [15] and in test [16] was inactive. Further, the half-maximal activity concentration (AC50) in [7] is 9.21 µM (active).
Turning to `O=C(Cl)C(F)(F)C(F)(F)C(F)(F)C(F)(F)C(F)(F)C(F)(F)F`, the outcome in test [1], in [2], in [3], in test [4], in test [5] and in test [6] was inactive. The outcome in [7], in [8], in test [9], in test [10], in test [11] and in test [12] was inactive. Besides, the outcome in test [13], in test [14], in test [15] and in [16] was inactive.
Take `FC(F)(F)C(F)(F)C(F)(F)C(F)(F)C(F)(F)C(F)(F)C(F)(F)CCI`: the result in test [1], in test [2], in test [3], in test [4], in [5] and in [6] was inactive. Also, the result in test [7], in [8], in test [9], in test [10], in [11] and in [12] was inactive. For the same molecule, the result in test [13], in [14], in test [15] and in test [16] was inactive. For the same molecule, the concentration at half-maximal activity (AC50) in test [7] was 3.33 µM (active).
As to `O=C=Nc1cccc2c(N=C=O)cccc12`, the result in test [1], in test [2], in [3], in test [4], in [10] and in test [15] was inactive.

The record behind these values is PubChem BioAssay (EPA / NIEHS).
